The results in this text go back to PubChem BioAssay (NCI).

Assay [1] can be described thus: NCI Yeast Anticancer Drug Screen. Data for the rad50 strain (AID 155).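 Note: 0% = growth of vehicle-only cultures of the same strain.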 Particulars: S. cerevisiae rad50 strain growth inhibition; at 50.0 µM; hits give high values. A digest of the protocol: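 Inhibition values express reduced yeast growth in compound-treated cultures relative to vehicle-treated controls.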
The nature of assay [2]: NCI Yeast Anticancer Drug Screen. Data for the mec2-1 strain (AID 157). As to conditions: S. cerevisiae mec2-1 strain, at 50.0 µM, hits give high values. The procedure, abridged:
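Readout is yeast growth inhibition, normalised to vehicle-treated controls, in the mec2-1 strain exposed to compound.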

The nature of assay [3]: NCI Yeast Anticancer Drug Screen. Data for the sgs1 mgt1 strain (AID 161).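 Note: 0% = growth of cultures given vehicle only.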 Particulars: S. cerevisiae sgs1 mgt1 strain, at 50.0 µM, hits give high values. A digest of the protocol: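 This yeast growth screen uses a strain with defined DNA-repair lesions; compound-treated growth is compared with vehicle-treated growth.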
A short description of assay [4]: NCI Yeast Anticancer Drug Screen. Data for the cln2 rad14 strain (AID 165).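 Note: 0% = growth equal to vehicle treated cultures.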 Particulars: S. cerevisiae cln2 rad14 strain, at 50.0 µM, hits give high values. A digest of the protocol: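 Relative to vehicle controls, growth inhibition of compound-treated cln2 rad14 yeast was recorded.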
Assay [5] in a line: NCI Yeast Anticancer Drug Screen. Data for the bub3 strain (AID 167). As to conditions: S. cerevisiae bub3 mutant strain, at 50.0 µM, hits give high values. A digest of the protocol: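 Steps: expose the mutant yeast strain to compound; grow alongside vehicle-treated cultures; measure growth; express inhibition against the vehicle cultures.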
The nature of assay [6]: NCI Yeast Anticancer Drug Screen. Data for the mlh1 rad18 strain (AID 175). Particulars: S. cerevisiae mlh1 rad18 strain growth inhibition; at 50.0 µM; hits give high values. The procedure, abridged:
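Test agents were incubated with a yeast strain of defined genotype (DNA damage repair defect). Inhibition of growth was derived by comparison with vehicle-exposed cultures.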

The panel holds about 79,000 compounds, 15% with a hit somewhere; the sample as a whole holds those more often. Values without a mark were called inactive. Calls of active or inactive are those of the source. Cut-off read from the data, not from the text of the source: active = growth inhibition above about 70%; inactive = the rest.

With `Oc1ccccc1C=Nc1ccccc1N=Cc1ccccc1O.[Zn]`, the growth inhibition in assay [1] is 6.45%; in assay [2], 4%; in assay [3] it was -3.45%; in assay [4], 26.5%; in assay [5] it was -4.05%; in assay [6], 12.9%.

In the case of `N#CC12CC3CC(CC(C3)C1)C2`, the growth inhibition was -3.9% in assay [1]; -1.5% in assay [2]; -15% in assay [3]; -45% in assay [4]; -9.3% in assay [5]; 4.35% in assay [6].

Consider `Fc1ccc(CSC(=S)Nc2ccc(I)cc2)cc1`, for which the growth inhibition in assay [1] was 98.8% (active); in assay [2] it was 99.2% (active); in assay [3] it was 99.2% (active); in assay [4] it was 99.2% (active); in assay [5] it was 98.7% (active); in assay [6] it was 99% (active).

For `O=c1[nH]n2c(=O)cc[nH]c2c1-c1nnns1`, the growth inhibition in assay [1] was -15.8%; in assay [2], -2.95%; in assay [3], -36.1%; in assay [4] it was 9.65%; in assay [5] it was -21.1%; in assay [6] it was -25.2%.

Turning to `N#C/C(=C\c1ccc[nH]1)C(=O)c1ccccc1`, the growth inhibition in assay [1] is -5.7%; in assay [2], -11.8%; in assay [3], -18.9%; in assay [4] it was 16.5%; in assay [5], 1.15%; in assay [6] it was -28.6%.

In the case of `O=C1Cc2ccccc2CN1`, the growth inhibition in assay [1] is -6.95%; in assay [2] it was 13.3%; in assay [3], -3.5%; in assay [4] it was 19.6%; in assay [5], 2.15%; in assay [6] it was 32.3%.

For the molecule `COc1cc(CO)c(CO)cc1OC`, the growth inhibition in assay [1] is -5.05%; in assay [2] it was -3.2%; in assay [3] it was -5.65%; in assay [4], -10.8%; in assay [5], 4%; in assay [6], -8.95%.

In the case of `N#Cc1ccc(OCCCOc2ccc(C#N)cc2)cc1`, the growth inhibition in assay [1] is 8.15%; in assay [2], 12.2%; in assay [3], 9.65%; in assay [4] it was 5.3%; in assay [5], 46.2%; in assay [6], -4.15%.

With `NC1CC1`, the growth inhibition was -8.4% in assay [1]; -1.1% in assay [2]; -4.6% in assay [3]; -9.95% in assay [4]; 11.6% in assay [5]; -22.9% in assay [6].

Take `Nc1nc2cc(Cl)c(O)cc2o1`: the growth inhibition was -3.25% in assay [1]; -11.6% in assay [2]; -3.5% in assay [3]; -6.7% in assay [4]; -3.55% in assay [5]; -7.9% in assay [6].

For the molecule `NC(=O)c1ccccc1C(=O)c1ccccc1`, the growth inhibition in assay [1] was -35%; in assay [2], 1.85%; in assay [3], -8.6%; in assay [4] it was -20.1%; in assay [5] it was -27.1%; in assay [6], -10.3%.

As to `O=[N+]([O-])c1ccc(/C(CBr)=N/N2CCCCC2)cc1`, the growth inhibition is -19.6% in assay [1]; -24.9% in assay [2]; -4.6% in assay [3]; 3.55% in assay [4]; -9.65% in assay [5]; -13.6% in assay [6].

`Cn1ccc(=S)c2ccccc21`: the growth inhibition was 18.2% in assay [1]; 1.25% in assay [2]; 9.6% in assay [3]; -56.1% in assay [4]; -2.15% in assay [5]; 19.5% in assay [6].

As for `COc1c(NC(=O)c2ccccc2Cl)cccc1[N+](=O)[O-]`, the growth inhibition in assay [1] was -1%; in assay [2], 1.3%; in assay [3], 13.8%; in assay [4], -6.75%; in assay [5], 16.9%; in assay [6], 20.2%.

On to `CSc1cc(C)n2nnnc2n1`, for which the growth inhibition in assay [1] was 1.25%; in assay [2] it was -11.9%; in assay [3] it was -3.2%; in assay [4], -27.2%; in assay [5], -3.75%; in assay [6], -0.3%.

As for `c1ccc(SC2CCSc3ccccc3C2Sc2ccccc2)cc1` (stereo unspecified), the growth inhibition in assay [1] is 3.2%; in assay [2], -14.7%; in assay [3], 3.2%; in assay [4], 3.65%; in assay [5], 0.5%; in assay [6] it was 11.2%.

On to `CCCCCCCCCCCCCCCC[N+](C)(C)CCN`, for which the growth inhibition in assay [1] is 98.9% (active); in assay [2], 50.8%; in assay [3] it was 58.4%; in assay [4], 73.4% (active); in assay [5], 49.2%; in assay [6], 59.7%.

Regarding `CC1C=CC(C(=O)Nc2ccc(Cl)c(Cl)c2)N1C` (stereo unspecified), the growth inhibition was 1% in assay [1]; 12.2% in assay [2]; 7.6% in assay [3]; -33.9% in assay [4]; -11.9% in assay [5]; 2.75% in assay [6].

Consider `CO/N=C(\C(=O)N(C)n1cnnc1)c1csc(NC(c2ccccc2)(c2ccccc2)c2ccccc2)n1`, for which the growth inhibition in assay [1] is 21.7%; in assay [2], 13.2%; in assay [3] it was 11.8%; in assay [4], 25.1%; in assay [5] it was 18.8%; in assay [6], 28%.

With `CC(C)(C)C1=CC(=O)OC1(Cl)C(C)(C)C` (stereo unspecified), the growth inhibition in assay [1] was -0.65%; in assay [2] it was 6.8%; in assay [3], -1.05%; in assay [4], 8.8%; in assay [5] it was 13.8%; in assay [6], -9.05%.

Regarding `O=[N+]([O-])c1ccc(CC(Cl)c2ccccn2)cc1` (stereo unspecified), the growth inhibition in assay [1] is 18.9%; in assay [2], 9.85%; in assay [3], 19.1%; in assay [4], -11.4%; in assay [5], 22.2%; in assay [6] it was 42.2%.
